Measurements from the OligoGym collection.

Each sequence was assayed against NXF5 (assay: pooled miR-30 sensor sort-seq; sequence = guide strand). Conditions: shRNA.

Going from TACATAGGCAGACTGGTCCGAG to TACAGTTTGTTGTTGCACAAGT, the sensor-assay potency score (higher = more potent) falls from -0.391 to -0.398.

TCTTTCAGTGATCTTCAGGGTG gave a sensor-assay potency score (higher = more potent) of -0.168.

What follows are sequences tested against OAS3 in the same assay as above. Conditions: shRNA.

Compared with TACCAGTGCTTCACCAGCCGGA, TTGAACTGGGAGTCCTTCCCGC is higher in sensor-assay potency score (higher = more potent): -0.364 for the first, -0.289 for the second.

First: TTGTAGTCCGTGAAGCAGTTGA
Second: TTTGTTCTGAGCCGCAACCTGG
The sensor-assay potency score (higher = more potent) of the first is higher: -0.0592 for the first, -1.14 for the second.

Going from TTCTCTACGAACTCCTTCCGCG to TAGGCTGAAAGCATCCTTCTTA, the sensor-assay potency score (higher = more potent) rises from -0.635 to 0.0263.

Compared with TTCAACATCACAGCCATCCCTT, TTTGGTGCCAGAACTGAGCTGC is higher in sensor-assay potency score (higher = more potent): -0.469 for the first, 0.736 for the second.

First: TAGACTTGAGAGCTGGGCCTGG
Second: TGTAGCTCTGTGAAGCAGGTGG
The sensor-assay potency score (higher = more potent) of the first is lower: -0.478 for the first, 0.189 for the second.

Going from TTCAGAATCACAGCCACCCTTG to TTGACCGTCCAGTAGACACAGA, the sensor-assay potency score (higher = more potent) falls from -0.336 to -0.525.
